Laboratory results reported in PubChem BioAssay.
A number with no mark means an inactive call. No rule for the calls is given here.

What follows are compounds tested on Aerobactin synthetase IucA (Klebsiella pneumoniae hvKP1) (assay: Biochemical IucA enzyme inhibition primary screen of the Spectrum library (AID 1346200;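 also: 100% = wells without compound and 0% = wells lacking enzyme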)). Details: malachite green pyrophosphate, A620, at 8 µM, stronger effect = lower value.
With `O=C(O[C@@H]1Cc2c(O)cc(O)cc2O[C@@H]1c1cc(O)c(O)c(O)c1-c1c([C@H]2Oc3cc(O)cc(O)c3C[C@H]2O)cc(O)c(O)c1O)c1cc(O)c(O)c(O)c1` the activity remaining was 119%.
Work on `CN1CCc2c(c3ccccc3n2Cc2ccccc2)C1` yielded an activity remaining of 116%.
`CC1(C)O[C@H]2CC(=O)OC[C@]23[C@H]2CC[C@@]4(C)[C@H](c5ccoc5)OC(=O)[C@H]5O[C@]54[C@]2(C)C(=O)C[C@@H]13` was tested, and the activity remaining was 112%.
`CC(=O)Nc1cccc(O)c1` was tested, and the activity remaining was 120%.
Compound `CC(C)c1c(C(=O)c2ccccc2)c(-c2ccccc2)c(-c2ccc(F)cc2)n1CC[C@@H](O)C[C@@H](O)CC(=O)O` has an activity remaining of 116%.
